# Reference: PubChem BioAssay
# Target: Albumin (Bos taurus) (UniProt P02769)
# Assay: compounds binding labelled BSA control protein – biochemical, small-molecule microarray, Alexa647 label, 635/667 nm fluorescence, artefact control for SMM control protein annotation, profiling panel (AID 1118);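 further: score merges 667 nm emission intensity and signal-to-noise per printed compound spot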
# Conditions: BSA-A647 binding, fluorescence 635 nm, higher = more signal
# Chain of Albumin (Bos taurus) (P02769 whole entry, looked up): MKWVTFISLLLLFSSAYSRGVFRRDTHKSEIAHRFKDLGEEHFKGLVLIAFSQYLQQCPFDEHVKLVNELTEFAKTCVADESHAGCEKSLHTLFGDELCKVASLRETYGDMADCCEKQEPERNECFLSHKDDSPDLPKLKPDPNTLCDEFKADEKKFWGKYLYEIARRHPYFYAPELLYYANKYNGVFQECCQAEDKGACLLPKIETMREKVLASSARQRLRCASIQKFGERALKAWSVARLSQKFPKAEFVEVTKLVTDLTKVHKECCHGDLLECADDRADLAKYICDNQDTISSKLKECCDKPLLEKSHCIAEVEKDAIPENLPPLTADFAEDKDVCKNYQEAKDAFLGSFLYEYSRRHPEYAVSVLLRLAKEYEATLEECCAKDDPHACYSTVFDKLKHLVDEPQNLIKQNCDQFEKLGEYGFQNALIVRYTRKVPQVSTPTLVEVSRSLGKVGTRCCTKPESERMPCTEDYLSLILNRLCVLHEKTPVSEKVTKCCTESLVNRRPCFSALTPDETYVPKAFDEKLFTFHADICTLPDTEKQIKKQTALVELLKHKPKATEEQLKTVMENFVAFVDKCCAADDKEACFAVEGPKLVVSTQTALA
row,SMILES,composite z-score
1,COc1ccc(C(=O)Nc2ccc(CN3C(=O)[C@@]4(O[C@@H](CC(=O)N5CCC[C@H]5CO)[C@H]([Si](C)(C)c5ccc(OC)cc5)[C@H]4C)c4ccccc43)cc2)cc1,0.042
2,CN1C(=O)C2C=CC(C(O)C3=C[C@H]4C[C@@H](C3)C4(C)C)N(Nc3ccccc3)C2C1=O (some centres undefined),0.566
3,CS(=O)(=O)CCOC(=O)C1=CC(CCCO)=CC(c2ccc(CN3CCCC3)cc2)N(Cc2cc3c(cc2Br)OCO3)C=C1C(=O)OCCS(C)(=O)=O (centres undefined),0.649
4,COC(=O)[C@@]1(Cc2ccc(OC)cc2)[C@H]2c3cc(C(=O)N4CCCC4)n(Cc4ccccc4)c3C[C@H]2CN1C(=O)c1ccccc1,1.05
5,C[N+](C)(C)CCCCNC(=O)[C@H]1C[C@H]2C(=O)N[C@@H](Cc3ccccc3)C(=O)N2[C@H]1c1ccc(O)cc1,-1.16
6,C[C@]1(C(=O)NC2CC2)c2ccccc2C(=O)N(Cc2cc(C(F)(F)F)cc(C(F)(F)F)c2)[C@H]1c1ccc(CO)cc1,-0.0744
7,CCCC#C[Si](O[C@H](CC)c1cn([C@H](CO)Cc2ccccc2)nn1)(C(C)C)C(C)C,0.868
8,CC(=O)N1Cc2ccccc2C[C@@]2(COC(c3ccc(OCCCO)cc3)=N2)C1=O,0.707
9,CC(C)(C)OC(=O)CC[C@@]1(C(=O)NCCN2CCOCC2)N=C(c2ccc(OCCCO)cc2)O[C@@H]1c1ccccc1N=[N+]=[N-],0.641
10,CN1C(=O)C2C=CC(C(O)c3ccccc3)N(Nc3ccccc3)C2C1=O (centres undefined),0.761
11,CC(=O)n1cc(C(O)C2C=CC3C(=O)N(C)C(=O)C3N2Nc2ccccc2)c2ccccc21 (centres undefined),0.712
12,C=C(COC)/C(=C/C[C@H](OC(=O)c1ccncc1)c1ccc(OCCO)cc1)c1cnc2ccccc2c1,0.808
13,COc1ccc(C#Cc2ccc3c(c2)[C@]2(C(=O)N3)[C@H](c3ccccc3OCCO)N3[C@H](c4ccccc4)[C@H](c4ccccc4)OC(=O)[C@H]3[C@@H]2C(=O)O)cc1,0.702
14,C=CC[C@]1(C(=O)N2CCCCC2)N=C(c2ccc(OCCCO)cc2)O[C@H]1c1ccccc1,0.579
15,COCCOC(=O)N1C(=O)[C@@]2(c3cc(C#Cc4ccc(OC)cc4)ccc31)[C@H](C(N)=O)[C@H]1C(=O)O[C@H](c3ccccc3)[C@H](c3ccccc3)N1[C@@H]2c1ccccc1OCCO,0.73
16,O=C1OCCC/C=C\[C@H]2OC34C=CCN(Cn5nnc6ccccc65)C(=O)[C@H]3N(CCO)C(=O)[C@@H]4C12 (some centres undefined),0.926
17,C=CCN1C(=O)[C@@]2(O[C@@H](CCO)[C@H]([Si](C)(C)c3ccc(OC)cc3)[C@H]2C)c2cc(NC(=O)c3ccc(OC)cc3)ccc21,0.317
18,COc1ccc(C(O)C2C=CC3C(=O)N(c4ccccc4)C(=O)C3N2Nc2ccccc2F)cc1OCc1ccccc1 (centres undefined),1.01
19,CCCCCN1CC=CC23O[C@@H]4/C=C\CCCOC(=O)C4[C@H]2C(=O)N(CCCO)[C@@H]3C1=O (some centres undefined),0.433
20,CN(C)C(=O)[C@@]1(Cc2ccccc2)N=C(c2ccc(OCCCO)cc2)O[C@H]1c1ccccc1N=[N+]=[N-],0.952
21,O=C1OCC=C[C@H]2OC34C=CCN(CCN5CCOCC5)C(=O)[C@H]3N(CCCO)C(=O)[C@@H]4[C@@H]12 (some centres undefined),0.416
22,CN(C)C(=O)[C@]1(Cc2ccccc2N=[N+]=[N-])N=C(c2ccc(OCCCO)cc2)O[C@@H]1c1ccccc1,0.724
23,COc1ccc(C(=O)Nc2ccc(CN3C(=O)[C@@]4(O[C@@H](CCO)[C@H]([Si](C)(C)c5ccc(OC)cc5)[C@H]4C)c4ccccc43)cc2)cc1,-0.338
24,CCOC(=O)C[C@H]1[C@H](OC(=O)Cc2ccc3c(c2)OCO3)[C@@H](NC(=O)c2ccc3ccccc3c2)c2cc(OCCCO)ccc2N1C(=O)c1ccccc1,0.601
25,COc1ccc(C(=O)O[C@H]2CC[C@]3(C)C4=C(CCC3C2(C)C)[C@]2(C)CC[C@H]([C@H](C)CCCC(C)C)[C@@]2(C)CC4)cc1 (some centres undefined),0.12
26,CN1C(=O)[C@]2(Cc3ccccc3)N=C(c3ccc(OCCCO)cc3)O[C@@H]2c2ccccc21,0.18
27,COc1ccc(CCNC(=O)[C@@]2(C)c3ccccc3C(=O)N(Cc3cc(F)cc(C(F)(F)F)c3)[C@H]2c2ccc(CO)cc2)cc1,-0.825
28,COc1ccc(C(O)C2C=CC3C(=O)NC(=O)C3N2Nc2ccccn2)cc1 (centres undefined),-0.131
29,CN(C)CCCC[C@@H]1NC(=O)[C@H]2C[C@@H](C(=O)NCCCCCNC(=O)CS)[C@@H](c3cccc(OCCO)c3)N2C1=O,0.816
